Measured values: the supplement of paper PMC11417369
± gives the standard deviation of the averaged measurements. The full ranking holds about 25,000 sequences; the median of “ln(normalized median fluorescence intensity)” is about 8.6, and the highest 2% start at about 10. The list comes from a sample in which the highest values are over-represented; it also holds similar and randomly drawn sequences.

What follows are sequences tested on PfAP2-EXP AP2 domain (GST-tagged) (assay: gcPBM binding intensity (ln(normalized median fluorescence intensity)); higher = stronger DNA binding).
In short: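 Each value is the highest Masliner-normalised natural-log median intensity across replicate spots of either orientation of a probe. The probes were primer-extended double-stranded 36-bp intergenic genomic sequences on an Agilent 4 × 180k array, alongside negative controls, exposed for 1 h to GST-tagged P. falciparum DNA-binding domains expressed in E. coli. Bound protein was picked up with Alexa488 anti-GST antibody and scanned at 488 nm.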

Point of comparison: “ATATATATAATAAGTGGTACAAGTTATTCATTAAAT [XGTACX_site7063]”, “gcPBM binding intensity (ln)” value 8.64 ± 0.3. Against it:
- AATATGTTATAAATATGTTATAAATAATAAATAAAT [GTGCAC_negctrl_site135] — within error, 8.45 ± 0.47
- AAAATGAAATATGTTATATATATATATATATATATA [CACACA_negctrl_site1752] — higher, 9.9 ± 0.4
- ATATATATTATAAAATGTACAAATGTTATATAAAAT [XGTACX_site4750] — within error, 8.85 ± 0.45
- ATCAAAAATGTTATATATATATATATATATATATAT [TGCATGCA_negctrl_site71] — higher, 10.2 ± 0.45
- ATATGTTATATAAATATATATATATATATATATATA [TGCATGCA_negctrl_site594] — higher, 10.1 ± 0.33
- GTTATATGTTATATATATATATATATATATATATAT [TGCATGCA_negctrl_site428] — higher, 10.2 ± 0.65
- ATATATATATATTCCACACACACACTAATAAAAAAA [CACACA_site9214] — higher, 9.94 ± 0.16
- AACTGATTATTTTTTTGTACATATATAATAATATAT [XGTACX_site5953] — within error, 8.61 ± 0.33
- GACCATGTTAACAAAGCATGCATCTCTATATGTTTA [TGCATGCA_site358] — within error, 8.87 ± 0.49
- TCATAACAACTTTGTGTGCACATAAAACATGTATAT — within error, 8.94 ± 0.3
- TATATTTATTTATACACATGCATATTTTAAGGGCTC [TGCATGCA_site885] — within error, 8.72 ± 0.4
- ATCTAAACCTTTTGAGCACACATATATATATATATA [CACACA_site8526] — higher, 9.86 ± 0.7
- TCATATCTTTTGAGCACACATATATATATATAAAGG [CACACA_site3338] — within error, 8.71 ± 0.34
- CTAAACCTTTTGAGCACACATATATATATATATATA [CACACA_site1782] — higher, 10.4 ± 0.16
- TAACAAAACATAGATTGTACATATTATAAATGTATA [XGTACX_site1543] — within error, 8.46 ± 0.38
- TTTATTTTGTAGTGTACACATATATATATATATATA [CACACA_site5843] — higher, 10.3 ± 0.36
- AATATATATTTGTGTACACATTATATATATATATAT [CACACA_site6103] — higher, 10 ± 0.35
- TTTCGTAACTATTTGTGTACATATATATATATATAT [XGTACX_site2920] — higher, 10.3 ± 0.29
- ACATATTTTATTTTTTGTACACATATATTATTTTTT [XGTACX_site6528] — within error, 8.99 ± 0.42
- TAATATTTTTTGTGTACACATATATATATATATATA [CACACA_site5504] — higher, 10.2 ± 0.53
- ATATATATATTTGTATGTACATATATATATTCGTAT [XGTACX_site1640] — within error, 9.23 ± 0.29
- TTTTTATTTGGTTGTGTACACATATATATATATATA [CACACA_site5844] — higher, 10.2 ± 0.3
- TTTATTAATTTATAGTGTACATATTAATAATATATT [XGTACX_site7949] — within error, 8.35 ± 0.2
- GTTTTCTAGTGGGGGTGTACATATTTATATTTAATA [XGTACX_site8378] — higher, 10.9 ± 0.34
- TTTTTTTTGTGTATTTGTACATAATATATATATATA [XGTACX_site7092] — higher, 9.68 ± 0.19
- GTGTAATATATTTTTCGTACATATTATATATATATA [XGTACX_site1675] — higher, 9.8 ± 0.37
- ATATATTATTTCTAGTGTACATACCCATATATAATA [XGTACX_site8902] — within error, 8.97 ± 0.33
- GATCTATATATCATTACACACTTGAATTACTTAAAA [CACACA_site21] — within error, 8.49 ± 0.36
- TAATTTTTTTTTTTTTTTTTTTTTTTTTTTTTCCTT [CACACA_negctrl_site1095] — within error, 7.8 ± 0.61
- TAATTTTTATGAAGAAGTACAAAATCTACTATCATA [XGTACX_site4985] — within error, 7.99 ± 0.38
- CGAACAAACAAATAAACACACAAAAAAAGATATATA [CACACA_site6944] — within error, 8.72 ± 0.57
- AATGATAAATAAAAAGCATGCAACAAATAAAAATAA [TGCATGCA_site453] — higher, 9.84 ± 0.22
- TAAACCAAAAAAAGTAGTACAAATATTATAAAAAAA [XGTACX_site8497] — within error, 8.69 ± 0.39
- TTGTATTTTTAAATGACACACACATATATATATATA [CACACA_site8481] — higher, 10.1 ± 0.38
- ATTTATTATTATATCACACATAATATATTAAATGAT [CACACA_site5821] — within error, 8.28 ± 0.39
- ATATTTAAATGGATCACACATATATATATATATATA [CACACA_site5255] — higher, 10.3 ± 0.3
- GTATTTTTAAATGACACACACATATATAAATATGTA [CACACA_site6880] — within error, 8.38 ± 0.31
- CATAAAAATGGATACACACACATAATATATTTATAT [CACACA_site7669] — within error, 8.61 ± 0.4
- GTATTTTTAAATGACACACACATATATATATATATA [CACACA_site1662] — higher, 10.2 ± 0.5
- TTAACATATTTGTTAGTGCATTTTGATATTACACAT [GTGCAC_site9978] — within error, 8.6 ± 0.33
- TCATACGAAATATAAACACACATACAATAAATAAAT [CACACA_site5156] — within error, 8.78 ± 0.44
- AACCACATACATATAACACACATATACAATATATAT [CACACA_site8607] — within error, 8.55 ± 0.45
- CACCCACACCAACACACACACATATATAATATATAT [CACACA_site595] — within error, 8.81 ± 0.39
